{"source": "paper PMC8384837", "about": "“Expanding the binding specificity for RNA recognition by a PUF domain”", "experiment_in_all_cases": "yeast three-hybrid, YBZ-1, SC-Leu-His + 0.5 mM 3-AT, 4 days", "conditions_in_all_cases": "tags: N-Gal4 AD-HA kept; label: inside an RPR1-promoter hybrid RNA with tandem MS2 sites; ssRNA", "key": {"[1]": {"target": "PUM1 PUF domain R7-RAS (Homo sapiens, UniProt Q14671 828-1176, S1079R;N1080A;E1083S)", "how_it_was_run": "(§1)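 The interaction score is the log change in variant frequency from input to selection. Scores were computed in log2 with a pseudocount of 1 for absent variants, using Illumina sequencing of PCR-amplified repeat regions. The input came from four days on SC-Leu and the selection from four days on SC-Leu-His + 0.5 mM 3-AT. The cells were strain YBZ-1 (LexA–MS2 coat fusion, HIS3 reporter) co-expressing Pumilio-1 PUF domain libraries and matching RNA elements from a centromeric plasmid.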"}, "[2]": {"target": "PUM1 PUF domain R7-GVD (Homo sapiens, UniProt Q14671 828-1176, S1079G;N1080V;E1083D)", "how_it_was_run": "as §1"}, "[3]": {"target": "T1, PUM1 PUF domain R6-QWG (Homo sapiens, UniProt Q14671 828-1176, N1043Q;Y1044W;Q1047G)", "T1 sequence": "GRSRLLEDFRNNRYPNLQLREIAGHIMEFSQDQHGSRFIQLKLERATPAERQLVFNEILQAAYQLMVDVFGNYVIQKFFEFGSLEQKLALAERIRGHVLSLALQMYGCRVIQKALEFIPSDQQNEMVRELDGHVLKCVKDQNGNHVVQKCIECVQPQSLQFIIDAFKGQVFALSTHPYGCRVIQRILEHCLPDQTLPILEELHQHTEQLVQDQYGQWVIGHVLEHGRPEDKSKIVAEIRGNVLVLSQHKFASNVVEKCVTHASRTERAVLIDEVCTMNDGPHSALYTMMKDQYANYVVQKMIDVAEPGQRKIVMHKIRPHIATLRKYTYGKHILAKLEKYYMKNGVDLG", "how_it_was_run": "as §1"}, "[4]": {"target": "PUM1 PUF domain R4-CCG (Homo sapiens, UniProt Q14671 828-1176, N971C;H972C;Q975G)", "how_it_was_run": "as §1"}, "[5]": {"target": "PUM1 PUF domain R2-EHL (Homo sapiens, UniProt Q14671 828-1176, N899E;Y900H;Q903L)", "how_it_was_run": "as §1"}, "[6]": {"target": "PUM1 PUF domain R8-SFQ (Homo sapiens, UniProt Q14671 828-1176, N1122S;Y1123F)", "how_it_was_run": "as §1"}, "[7]": {"target": "PUM1 PUF domain R5-RLD (Homo sapiens, UniProt Q14671 828-1176, C1007R;R1008L;Q1011D)", "how_it_was_run": "as §1"}, "[8]": {"target": "PUM1 PUF domain R5-RQV (Homo sapiens, UniProt Q14671 828-1176, C1007R;R1008Q;Q1011V)", "how_it_was_run": "as §1"}, "[9]": {"target": "PUM1 PUF domain R5-LNT (Homo sapiens, UniProt Q14671 828-1176, C1007L;R1008N;Q1011T)", "how_it_was_run": "as §1"}, "[10]": {"target": "PUM1 PUF domain R1-FAR (Homo sapiens, UniProt Q14671 828-1176, S863F;R864A;Q867R)", "how_it_was_run": "as §1"}, "[11]": {"target": "PUM1 PUF domain R1-GMR (Homo sapiens, UniProt Q14671 828-1176, S863G;R864M;Q867R)", "how_it_was_run": "as §1"}, "[12]": {"target": "PUM1 PUF domain R1-KKR (Homo sapiens, UniProt Q14671 828-1176, S863K;R864K;Q867R)", "how_it_was_run": "as §1"}, "[13]": {"target": "PUM1 PUF domain R5-GVD (Homo sapiens, UniProt Q14671 828-1176, C1007G;R1008V;Q1011D)", "how_it_was_run": "as §1"}, "[14]": {"target": "PUM1 PUF domain R4-LGC (Homo sapiens, UniProt Q14671 828-1176, N971L;H972G;Q975C)", "how_it_was_run": "as §1"}, "[15]": {"target": "T2, PUM1 PUF domain R6-IWS (Homo sapiens, UniProt Q14671 828-1176, N1043I;Y1044W;Q1047S)", "T2 sequence": "T1 sequence with Q216I, G220S", "how_it_was_run": "as §1"}, "[16]": {"target": "T3, PUM1 PUF domain R6-TYR (Homo sapiens, UniProt Q14671 828-1176, N1043T;Q1047R)", "T3 sequence": "T1 sequence with Q216T, W217Y, G220R", "how_it_was_run": "as §1"}, "[17]": {"target": "PUM1 PUF domain R3-RPA (Homo sapiens, UniProt Q14671 828-1176, C935R;R936P;Q939A)", "how_it_was_run": "as §1"}, "[18]": {"target": "PUM1 PUF domain R3-TSE (Homo sapiens, UniProt Q14671 828-1176, C935T;R936S;Q939E)", "how_it_was_run": "as §1"}, "[19]": {"target": "PUM1 PUF domain R2-RVN (Homo sapiens, UniProt Q14671 828-1176, N899R;Y900V;Q903N)", "how_it_was_run": "as §1"}, "[20]": {"target": "PUM1 PUF domain R4-SRR (Homo sapiens, UniProt Q14671 828-1176, N971S;H972R;Q975R)", "how_it_was_run": "as §1"}}, "note": "Residue numbers refer to the chain shown, from its start.", "data": [{"sequence": "GGCUAGAACUAGUGGAUCCCCCGGCGCCCGGCGGCUCGAGCCCGGGUAAGUUUAAAUAGUCUGCAUGCCGCCGGGCGCCAUGCCUGCAGGUCGACUCUAGAAAACAUG", "values": [{"measurement": "binding signal", "setting": "[1]", "result": "2.46 log2 enrichment (interaction score)"}, {"measurement": "binding signal", "setting": "[2]", "result": "2.75 log2 enrichment (interaction score)"}]}, {"sequence": "GGCUAGAACUAGUGGAUCCCCCGGCGCCCGGCGGCUCGAGCCCGGGUAAGUGAAAAUAGUCUGCAUGCCGCCGGGCGCCAUGCCUGCAGGUCGACUCUAGAAAACAUG", "values": [{"measurement": "binding signal", "setting": "[3]", "result": "3.38 log2 enrichment (interaction score)"}]}, {"sequence": "GGCUAGAACUAGUGGAUCCCCCGGCGCCCGGCGGCUCGAGCCCGGGUAAGUGUAUAUAGUCUGCAUGCCGCCGGGCGCCAUGCCUGCAGGUCGACUCUAGAAAACAUG", "values": [{"measurement": "binding signal", "setting": "[4]", "result": "1.84 log2 enrichment (interaction score)"}]}, {"sequence": "GGCUAGAACUAGUGGAUCCCCCGGCGCCCGGCGGCUCGAGCCCGGGUAAGUGUAAAAAGUCUGCAUGCCGCCGGGCGCCAUGCCUGCAGGUCGACUCUAGAAAACAUG", "values": [{"measurement": "binding signal", "setting": "[5]", "result": "3.07 log2 enrichment (interaction score)"}]}, {"sequence": "GGCUAGAACUAGUGGAUCCCCCGGCGCCCGGCGGCUCGAGCCCGGGUAAGCGUAAAUAGUCUGCAUGCCGCCGGGCGCCAUGCCUGCAGGUCGACUCUAGAAAACAUG", "values": [{"measurement": "binding signal", "setting": "[6]", "result": "2.84 log2 enrichment (interaction score)"}]}, {"sequence": "GGCUAGAACUAGUGGAUCCCCCGGCGCCCGGCGGCUCGAGCCCGGGUAAGUGUUAAUAGUCUGCAUGCCGCCGGGCGCCAUGCCUGCAGGUCGACUCUAGAAAACAUG", "values": [{"measurement": "binding signal", "setting": "[7]", "result": "0.72 log2 enrichment (interaction score)"}, {"measurement": "binding signal", "setting": "[8]", "result": "4.22 log2 enrichment (interaction score)"}, {"measurement": "binding signal", "setting": "[9]", "result": "4.04 log2 enrichment (interaction score)"}]}, {"sequence": "GGCUAGAACUAGUGGAUCCCCCGGCGCCCGGCGGCUCGAGCCCGGGUAAGUGUAAAUUGUCUGCAUGCCGCCGGGCGCCAUGCCUGCAGGUCGACUCUAGAAAACAUG", "values": [{"measurement": "binding signal", "setting": "[10]", "result": "4.18 log2 enrichment (interaction score)"}, {"measurement": "binding signal", "setting": "[11]", "result": "1.96 log2 enrichment (interaction score)"}, {"measurement": "binding signal", "setting": "[12]", "result": "7.39 log2 enrichment (interaction score)"}]}, {"sequence": "GGCUAGAACUAGUGGAUCCCCCGGCGCCCGGCGGCUCGAGCCCGGGUAAGUGUGAAUAGUCUGCAUGCCGCCGGGCGCCAUGCCUGCAGGUCGACUCUAGAAAACAUG", "values": [{"measurement": "binding signal", "setting": "[13]", "result": "5.11 log2 enrichment (interaction score)"}]}, {"sequence": "GGCUAGAACUAGUGGAUCCCCCGGCGCCCGGCGGCUCGAGCCCGGGUAAGUGUAAAUCGUCUGCAUGCCGCCGGGCGCCAUGCCUGCAGGUCGACUCUAGAAAACAUG", "values": [{"measurement": "binding signal", "setting": "[10]", "result": "0.5 log2 enrichment (interaction score)"}, {"measurement": "binding signal", "setting": "[11]", "result": "3.57 log2 enrichment (interaction score)"}, {"measurement": "binding signal", "setting": "[12]", "result": "6.78 log2 enrichment (interaction score)"}]}, {"sequence": "GGCUAGAACUAGUGGAUCCCCCGGCGCCCGGCGGCUCGAGCCCGGGUAAGUGUAAAUAGUCUGCAUGCCGCCGGGCGCCAUGCCUGCAGGUCGACUCUAGAAAACAUG", "values": [{"measurement": "binding signal", "setting": "[14]", "result": "4 log2 enrichment (interaction score)"}, {"measurement": "binding signal", "setting": "[4]", "result": "2.6 log2 enrichment (interaction score)"}, {"measurement": "binding signal", "setting": "[15]", "result": "2.75 log2 enrichment (interaction score)"}, {"measurement": "binding signal", "setting": "[3]", "result": "5.49 log2 enrichment (interaction score)"}, {"measurement": "binding signal", "setting": "[16]", "result": "5.51 log2 enrichment (interaction score)"}, {"measurement": "binding signal", "setting": "[17]", "result": "0.97 log2 enrichment (interaction score)"}]}, {"sequence": "GGCUAGAACUAGUGGAUCCCCCGGCGCCCGGCGGCUCGAGCCCGGGUAAGUGUCAAUAGUCUGCAUGCCGCCGGGCGCCAUGCCUGCAGGUCGACUCUAGAAAACAUG", "values": [{"measurement": "binding signal", "setting": "[7]", "result": "2.78 log2 enrichment (interaction score)"}, {"measurement": "binding signal", "setting": "[8]", "result": "4.73 log2 enrichment (interaction score)"}]}, {"sequence": "GGCUAGAACUAGUGGAUCCCCCGGCGCCCGGCGGCUCGAGCCCGGGUAAGUGUAAGUAGUCUGCAUGCCGCCGGGCGCCAUGCCUGCAGGUCGACUCUAGAAAACAUG", "values": [{"measurement": "binding signal", "setting": "[18]", "result": "4.66 log2 enrichment (interaction score)"}]}, {"sequence": "GGCUAGAACUAGUGGAUCCCCCGGCGCCCGGCGGCUCGAGCCCGGGUAAGUGCAAAUAGUCUGCAUGCCGCCGGGCGCCAUGCCUGCAGGUCGACUCUAGAAAACAUG", "values": [{"measurement": "binding signal", "setting": "[16]", "result": "5.11 log2 enrichment (interaction score)"}]}, {"sequence": "GGCUAGAACUAGUGGAUCCCCCGGCGCCCGGCGGCUCGAGCCCGGGUAAGUGUAAAGAGUCUGCAUGCCGCCGGGCGCCAUGCCUGCAGGUCGACUCUAGAAAACAUG", "values": [{"measurement": "binding signal", "setting": "[19]", "result": "3.32 log2 enrichment (interaction score)"}]}, {"sequence": "GGCUAGAACUAGUGGAUCCCCCGGCGCCCGGCGGCUCGAGCCCGGGUAAGUGUAAUUAGUCUGCAUGCCGCCGGGCGCCAUGCCUGCAGGUCGACUCUAGAAAACAUG", "values": [{"measurement": "binding signal", "setting": "[17]", "result": "3.99 log2 enrichment (interaction score)"}]}, {"sequence": "GGCUAGAACUAGUGGAUCCCCCGGCGCCCGGCGGCUCGAGCCCGGGUAAGUGUACAUAGUCUGCAUGCCGCCGGGCGCCAUGCCUGCAGGUCGACUCUAGAAAACAUG", "values": [{"measurement": "binding signal", "setting": "[4]", "result": "0.76 log2 enrichment (interaction score)"}, {"measurement": "binding signal", "setting": "[20]", "result": "4.09 log2 enrichment (interaction score)"}]}]}
